Potency and affinity values are given separately.
Molecular target: KSHV LANA C-terminal domain (residues 932-1162) binding to LBS DNA (UniProt O40947)
Assay: inhibitors of C-LANA binding to LBS DNA, dose response, biochemical, fluorescence polarization, cherry-picked samples (AID 504725)
Details: MBP-C-LANA / FAM-LBS DNA fluorescence polarization, percent change from plate compound-well median; series mostly up to 35 µM; activity change, negative = inhibition: at the top concentration; call rule not given here

Activity change, negative = inhibition, inactive:
C=CC[C@@H](CC(=O)N(CCO)Cc1ccccc1)C(=O)NC[C@H](OC(=O)[C@@H](CC=C)CC(=O)OC(C)(C)C)c1ccccc1 -12.1%
Cc1cc(NC(=O)CSc2nnc(COc3cccc(C)c3C)n2C)no1 0.641%
CCN(CCCNC(=O)Cn1cc2c(n1)CCCC2)c1cccc(C)c1 1.47%
Cn1cc(C(=O)c2ccc(Cl)cc2Cl)cc1C(=O)N/N=C(\N)COc1ccccc1 -0.182%
CC(Sc1nc(-c2ccco2)nc2c1c(=O)n(C)c(=O)n2C)C(=O)O (stereo not drawn) -1.29%
Cc1ccc(NC(=S)N/C(=N/S(=O)(=O)c2ccccc2)c2ccccc2)cc1 0.947%
CCCn1c(SCC(=O)NCc2cccs2)nc2c1c(=O)n(C)c(=O)n2C 1.8%
COc1ccc(CCNC(=O)CNC(=O)Cn2ccc3ccccc3c2=O)cc1OC 0.222%
NNC(=S)Nc1ccc(S(=O)(=O)N2CCOCC2)cc1 3.24%
O=C(CCN1C(=O)/C(=C/c2ccco2)SC1=S)Nc1ccc(C(=O)O)c(O)c1 -10.2%
O=C1CCCC2=C1C(c1ccc(O)c(O)c1)Nc1ccc3ncccc3c12 (stereo not drawn) -2.14%
CCOCCCn1c(SCC(=O)NC(C)(C)C)nc2ccccc2c1=O -4.61%
CN(Cc1cnc2nc(N)nc(N)c2n1)c1ccc(C(=O)NC(CCC(=O)O)C(=O)O)cc1 (stereo not drawn) -14%
O=C(NCCN1CCN(C(=O)c2cccs2)CC1)c1cccs1 0.287%
O=C(N/N=C\c1ccc([N+](=O)[O-])o1)c1cncc(Br)c1 -0.045%
Cc1ccc(NC(=O)CN2C(=O)N/C(=C/c3cc(C)n(-c4ccc(C(=O)O)cc4)c3C)C2=O)cc1 -8.71%
Cn1c(N)c(C(=O)COC(=O)c2ccc(Cl)c(S(=O)(=O)N3CCCC3)c2)c(=O)n(C)c1=O -4.06%
CCOc1ccccc1N1CCN(C(=O)c2ccc3nc(N)sc3c2)CC1 1.38%
O=[N+]([O-])c1cc(-n2cnnn2)ccc1N1CCC(Cc2ccccc2)CC1 -0.279%
Cn1c(Cl)c(C(=O)Nc2ccc(Cl)cc2)c2ccccc21 1.43%
Cc1cc(NS(=O)(=O)c2ccc(Nc3nc(-c4sc(N)nc4C)cs3)cc2)no1 -10.2%
CCN(CC(=O)Nc1ccc(OC)cc1)C(=O)c1cc([N+](=O)[O-])ccc1N1CCOCC1 1.06%
O=C(O)c1ccccc1NC(=O)c1cc(-c2ccccc2)nc2ccccc12 -0.076%
CCn1c(-c2ccc([N+](=O)[O-])cc2)n[nH]c1=S 4.45%
COc1cc(OC)cc(-c2c(-c3ccsc3)c3cc(Br)ccc3n2C)c1 -0.377%
Nc1nc(SCC(=O)N2CCCCC2)[nH]c(=O)c1NC(=O)c1cccs1 -2.83%
Nc1ccc2c(O)cc(S(=O)(=O)O)cc2c1 -8.96%
Cc1cccc(COc2ccc(/C=N/NC(=O)c3nnn(-c4nonc4N)c3COc3ccc(F)cc3)cc2)c1 8.39%
O=C(Cn1c2ccccc2c2nc3n(c(=O)c21)CCS3)Nc1ccccc1C(F)(F)F 0.798%
CCN(C(=O)COC(=O)c1ccc([N+](=O)[O-])o1)C1CCCCC1 -4.41%
O=C(Nc1ccc2c(c1)OCO2)N1CCCc2ccccc21 1.73%
O=C(c1cccc(S(=O)(=O)NCc2ccccc2)c1)N1CCN(c2ccccc2Cl)CC1 -13%
COc1cccc(NC(=O)N(CCN(C)C)C(C)c2cccnc2)c1 (stereo not drawn) 1.39%
COC(=O)c1ccccc1OCC(=O)N1CCN(c2ccc(Cl)cc2)CC1 0.64%
CC1CC(C)(C)NC(=S)N1CC(=O)N(C)Cc1ccccc1 (stereo not drawn) -0.507%
CCCc1nc(SC)[nH]c(=O)c1C -1.44%
Cc1c(N)cc(S(=O)(=O)O)cc1NC(=O)c1cccc([N+](=O)[O-])c1 -8.5%
CCOc1ccc(S(=O)(=O)N(C)c2ccc(OCC(=O)NC3=NCCS3)cc2)cc1 -4.63%

From PubChem BioAssay AID504725 (Broad Institute, 2011)
